From the supplement of paper PMC3342239
Where a name gives a salt, the structure may show the parent alone.

System: Saccharomyces cerevisiae
Test: fraction of cells in G1 phase (DNA content, flow cytometry); higher = more cells with unreplicated DNA (G1 delay)
Conditions: temperature: 30 C; YPD; JTY2953 pdr5 snq2 (sensitized); drug added to: cultures diluted from stationary phase; 6-7 h
How it was run: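 Yeast (S. cerevisiae) in YPD at 30°C was treated with library drugs, and cells were then fixed in ethanol, stained with SYTOX Green and counted by flow cytometry over 10,000 events. Sensitized JTY2953 diluted 1∶200 from an overnight culture got a final 20 µg/ml and was fixed 6–7 h later; other runs dosed dividing JTY2953 (fixed at 6 h) or BY4741 (fixed at 4.33 h). G1 fraction means the Dean-Jett-Fox G1 peak area relative to the G1 and G2/M areas together.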

Row | SMILES | fraction of cells in G1 phase
1 | CC#CCC(C)[C@H](O)/C=C/[C@@H]1[C@H]2C/C(=C/CCCC(=O)O)C[C@H]2C[C@H]1O (stereo partly specified) [Iloprost] (55.4788 µM) | 0.481
2 | O=NN(CCCl)C(=O)NC1CCCCC1 [Lomustine] (85.5799 µM) | 0.451
3 | CC(C)NCC(O)COc1cccc2ccccc12 (stereo unspecified) [Propranolol] (77.1155 µM) | 0.477
4 | C[C@@H](O[C@H]1OCCN(Cc2n[nH]c(=O)[nH]2)[C@H]1c1ccc(F)cc1)c1cc(C(F)(F)F)cc(C(F)(F)F)c1 [Aprepitant] (37.4225 µM) | 0.493
5 | Nc1nc(N)nc(-c2cc(Cl)ccc2Cl)n1 [Irsogladine maleate] (78.0958 µM) | 0.471
6 | NC(=O)N1c2ccccc2C=Cc2ccccc21 [Carbamazepine] (84.6469 µM) | 0.483
7 | Cc1nc2n(c(=O)c1CCN1CCC(c3noc4cc(F)ccc34)CC1)CCCC2 [Risperidone] (48.7216 µM) | 0.472
8 | C[C@H]1COc2c(C3(N)CC3)c(F)cc3c(=O)c(C(=O)O)cn1c23 [Pazufloxacin] (62.8324 µM) | 0.474
9 | C[C@H]1c2cccc(O)c2C(O)=C2C(=O)[C@]3(O)C(O)=C(C(N)=O)C(=O)[C@@H](N(C)C)[C@@H]3[C@@H](O)[C@@H]21 [Doxycycline HCl] (44.9999 µM) | 0.53
10 | C=C(c1ccc(C(=O)O)cc1)c1cc2c(cc1C)C(C)(C)CCC2(C)C [Bexarotene] (57.3905 µM) | 0.546
11 | NCCCC[C@H](N[C@@H](CCc1ccccc1)C(=O)O)C(=O)N1CCC[C@H]1C(=O)O [Lisinopril] (49.322 µM) | 0.502
